Source: PubChem (Sanford-Burnham Center for Chemical Genomics)
An excerpt weighted towards active compounds, which were near 1.4% of everything screened.
GC-A act: GC-A stimulated cGMP production enhancers – HEK293 GC-A cells, cGMP TR-FRET, EC30 ANP, primary screen; 0% at EC30 ANP, 100% saturating ANP; activation, % at 10 µM; 370,000 compounds, 0.14% hits; AID 1671463, 2021; in the data active means activation above about 40%
FAS TE block: FAS thioesterase domain inhibitors, primary screen, biochemical, fluorescence intensity, uHTS; 360,000 compounds, 0.67% hits; recombinant FAS-TE, OMFH fluorogenic substrate, fluorescence endpoint; Fatty acid synthase (Homo sapiens), P49327; inhibition, % at 15 µM; AID 602261, 2012;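 active means compounds whose normalised, plate-corrected inhibition of enzyme fluorescence in the single-dose primary screen is 50% or more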;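 further: 0% = DMSO with enzyme and 100% = substrate without enzyme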
A3G deaminase: APOBEC3G DNA deaminase inhibitors, primary screen, biochemical, fluorescence, single-stranded DNA substrate, uHTS | 330,000 compounds, 0.28% hits | recombinant A3G, ssDNA deamination FAM/TAMRA fluorescence | inhibition, % at 20 µM | DNA dC->dU-editing enzyme APOBEC-3G (Homo sapiens), Q9HC16;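 active means inhibition of at least 40% at 20 µM, with no more than 30% in the related APOBEC3A deaminase screen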;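 further: plate controls were DMSO wells with A3G for no effect and wells lacking A3G enzyme for full effect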
Target sequence (Q9HC16 whole entry, looked up): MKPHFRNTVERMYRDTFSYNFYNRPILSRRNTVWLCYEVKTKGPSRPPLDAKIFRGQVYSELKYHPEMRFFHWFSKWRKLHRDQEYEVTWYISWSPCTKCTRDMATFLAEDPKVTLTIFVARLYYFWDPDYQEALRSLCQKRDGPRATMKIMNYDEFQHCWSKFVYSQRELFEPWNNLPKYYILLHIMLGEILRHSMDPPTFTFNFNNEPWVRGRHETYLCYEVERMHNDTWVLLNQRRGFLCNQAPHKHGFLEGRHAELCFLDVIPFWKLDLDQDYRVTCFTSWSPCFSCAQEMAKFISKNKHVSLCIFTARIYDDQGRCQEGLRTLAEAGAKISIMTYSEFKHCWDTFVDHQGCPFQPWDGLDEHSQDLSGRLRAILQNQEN
APOBEC3A inh: APOBEC3A ssDNA deaminase inhibitors, primary screen, selectivity assay for APOBEC3G inhibitor project, biochemical, FAM/TAMRA oligo cleavage fluorescence. AID 493011, 2011. DNA dC->dU-editing enzyme APOBEC-3A (Homo sapiens), P31941. recombinant A3A, FAM/TAMRA ssDNA deamination fluorescence. 330,000 compounds, 0.41% hits. inhibition, % at 20 µM;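 active means at least 40% inhibition at 20 µM here, with at most 30% in a related deaminase screen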;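 further: plate controls were A3A with DMSO for no effect and wells lacking A3A enzyme for full effect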
Target sequence (P31941 whole entry, looked up): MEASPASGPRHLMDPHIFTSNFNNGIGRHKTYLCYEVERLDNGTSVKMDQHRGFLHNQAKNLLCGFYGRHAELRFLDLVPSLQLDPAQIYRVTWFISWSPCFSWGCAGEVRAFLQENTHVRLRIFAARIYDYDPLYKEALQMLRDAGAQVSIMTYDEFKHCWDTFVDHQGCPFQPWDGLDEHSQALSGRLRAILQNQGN
NPR2 activator: human GC-B receptor activators, primary screen, HEK293 GC-B cells, cGMP TR-FRET, EC30 CNP; 0% at EC30 CNP, 100% saturating CNP; AID 1920062, 2024; 370,000 compounds, 0.11% hits; activation, % at 10 µM;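 active means activation at 10 µM reaching about 35% in either raw or pattern-adjusted values, limit read from the data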
FAS-TE conf: FAS thioesterase domain inhibitors, confirmation, biochemical, fluorescence intensity, single concentration | recombinant FAS-TE, OMFH fluorogenic substrate | 2,300 compounds, 45% hits | shares compounds with FAS TE block | inhibition, % at 15 µM | AID 624325, 2012;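 active means compounds inhibiting the enzyme by at least 50% at 15 µM in any one of the replicates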;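 further: 0% = enzyme with DMSO only and 100% = wells lacking enzyme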
* = called active by the depositor; · = no result shown.

SMILES	GC-A act	FAS TE block	A3G deaminase	APOBEC3A inh	NPR2 activator	FAS-TE conf
O=C(CCN1C(=O)/C(=C/c2ccccc2Cl)SC1=S)Nc1cccnc1	0	62*	-3	0	-3	3
O=C([C@@H]1C[C@H]1c1ccccc1)N1CC[C@H]2[C@H](CCCN2Cc2cc(F)cc(F)c2)C1	3	·	·	·	4	·
CC(C)NC(=O)N[C@H]1C[C@@H]2O[C@H](CO)CC[C@@H]2O[C@@H]1CCc1ccc(-c2ccc(F)cc2)cc1	8	·	·	·	-1	·
Cc1c([N+](=O)[O-])cc(S(=O)(=O)Nc2ccc(-c3ccc(N4CCCC4)nn3)cc2)cc1[N+](=O)[O-]	-7	87*	-1	4	1	90*
CCCCSc1nc2ccc(Nc3nc(N4CCOCC4)nc(N4CCOCC4)n3)cc2s1	-4	86*	-7	-4	-10	42
CCN(CC)S(=O)(=O)c1cccc(-c2n[nH]c(=S)n2/N=C/c2ccc(OC(F)F)cc2)c1	2	52*	-8	-3	-15	44
Cc1ccc(SC2=C(Sc3ccc(C)cc3)C(=O)c3ccccc3C2=O)cc1	10	70*	-4	3	6	13
CCn1c2ccccc2c2cc(NC(=O)COC(=O)c3cc(OC)c(OC)cc3OC)ccc21	-3	64*	-4	-3	-3	30
C#CCNC(=O)C[C@@H]1C(=O)N2CCCC3=C2[C@@]1(C(=O)OC)CCCC3	6	·	·	·	4	·
O=C(N[C@H](C(=O)N1CCC[C@H]1C(=O)NC1CCCC1)C1CCCCC1)c1ccco1	1	·	·	·	-1	·
O=C(NCCN1C(=O)S/C(=C\c2ccccc2)C1=O)C1CCN(S(=O)(=O)c2cccs2)CC1	-3	53*	1	2	6	58*
O=C1C(F)=CC(COC(c2ccccc2)(c2ccccc2)c2ccccc2)OC1n1cc(F)c(=O)[nH]c1=O (stereo not drawn)	-37	70*	·	·	-14	52*
COc1cccc(-n2c(CN3CCN(c4cccc(C)c4)C(C)C3)nc3ccc([N+](=O)[O-])cc3c2=O)c1 (stereo not drawn)	0	80*	-1	2	3	20
N#Cc1cccnc1N1CCN(C(=O)c2cccc3c2C(=O)c2ccc(Cl)cc2S3(=O)=O)CC1	-1	26	-2	1	1	·
CCN1CCN(c2ccc(S(=O)(=O)N3CCCCC3)cc2NC(=O)c2cccc(OC(F)F)c2)CC1	0	4	3	39	2	·
CSCCC(NC(=O)c1ccc(Cl)c([N+](=O)[O-])c1)C(=O)N1CCN(C/C=C/c2ccccc2)CC1 (stereo not drawn)	2	58*	-5	-1	1	59*
O=C(COC(=O)c1c[nH]c(=O)[nH]c1=O)Nc1cccc([N+](=O)[O-])c1	4	4	-8	-5	1	·
CCOc1ccc(-c2nc(=S)[nH][nH]2)cc1	1	-8	30	-7	-1	·
O=[N+]([O-])c1ccc(C(O)C(CO)NC(=S)Nc2ccccc2)cc1 (stereo not drawn)	5	59*	-2	-2	-2	55*
O=C(Nc1ccc(F)cc1)N(Cc1cccs1)Cc1cc2cc3c(cc2[nH]c1=O)OCO3	-2	55*	-2	7	1	34
COc1ccc(C(=O)Nc2cc([N+](=O)[O-])ccc2N2CCCC2)cc1	-2	58*	-7	5	3	52*
COc1ccc(/C=C(\NC(=O)c2ccc([N+](=O)[O-])cc2)C(=O)NCCN2CCOCC2)cc1	0	64*	-3	-1	-6	73*
COC(=O)[C@]12C[C@H](CC(=O)NCC3CCCCC3)C(=O)N(Cc3ccc(Cl)cc3Cl)C1=C[C@H](COCc1ccccc1)O[C@@H]2C	0	·	·	·	2	·
COc1ccc(/C=C(/NC(=O)c2ccc([N+](=O)[O-])cc2)C(=O)NCCCN(C)C)cc1	·	71*	-4	1	·	77*
O=C(CSc1ncnc2c1cnn2-c1ccc(F)cc1)NC1CCCC1	3	33	-3	-3	1	·
SMILES	GC-A act	FAS TE block	A3G deaminase	APOBEC3A inh	NPR2 activator	FAS-TE conf
COc1ccccc1NS(=O)(=O)c1cc(NC(=O)c2cc(F)c(F)c(F)c2F)ccc1N1CCOCC1	-7	39	-9	-2	-6	·
CCc1ccc(C(=O)NNc2cc(Cl)ccc2Cl)cc1	-2	50*	-3	1	5	14
CC(C)(C)OC(=O)NCc1cc2c(cc1/C=C/S(=O)(=O)NC1CCCC1)OCO2	-2	·	·	·	-1	·
CC(C)(C)NC(=O)c1ccc(COc2ccc(Cl)cc2Cl)o1	18	65*	-3	-1	-2	21
COCc1[nH]nc2c1C(c1ccccc1)NC2=O (stereo not drawn)	-1	·	·	·	3	·
CCCCNC(=S)N(C)/N=C/c1ccc2c(c1)OCO2	12	53*	-3	-3	23	43
O=C(N[C@@H]1CC[C@H]2SC[C@H](C(=O)O)N2C1=O)OCC1c2ccccc2-c2ccccc21	4	·	·	·	1	·
CCc1nnc(SCC(=O)N2CCc3ccccc32)n1CC	0	0	-8	-1	-1	·
Cc1ccc(S(=O)(=O)N2CCCCC2)cc1NC(=O)c1ccc2ccccc2n1	-1	-9	-2	-2	8	·
O=C(NCC1COCCO1)C1CCN(S(=O)(=O)c2cccc3ccccc23)CC1 (stereo not drawn)	-1	·	·	·	0	·
CC(=O)c1cccc(-c2ccnc3c2CC(C(=O)Nc2ccc(C(C)C)cc2)O3)c1 (stereo not drawn)	-5	55*	·	·	-2	59*
Cc1ccccc1CN1CCCCC(NC(=O)c2ccc(-c3ccccc3)cc2)C1=O (stereo not drawn)	5	·	·	·	6	·
C[C@@]12C(=O)Nc3ccc(Br)cc3C(=O)N1[C@H]1c3ccccc3OC[C@@H]1[C@@H]2c1ccccc1	·	88*	-4	-2	·	17
Cc1ccc(-n2nnnc2CNC(=O)C2CC(=O)N(c3ccccc3)C2)cc1C (stereo not drawn)	-5	-5	-6	-2	3	·
O=C(CN1C(=O)c2cccnc2Oc2ccc(Cl)cc21)NCCCc1ccccc1	-8	55*	-9	-6	-3	36
Cc1cc(C)c(C#N)c(SCC(=O)c2ccc(Cl)cc2Cl)n1	3	72*	-3	-1	-4	37*
CN(CCc1ccccc1)C(=O)c1ccc(NC(=O)Cc2ccc(NC(=O)C3CCCN(S(=O)(=O)c4cccc([N+](=O)[O-])c4)C3)cc2)cc1 (stereo not drawn)	1	72*	·	·	2	22
